Data on 39 compounds can be found in PubChem BioAssay (NCI).

This is part of a sample that, as a whole, favours compounds with a hit. Of some 83,000 tested, about 20% had one in any assay.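 Interpretation: 100, growth as untreated; towards 0, rising growth inhibition; 0, no net growth; 0 to -100, cell death. Compounds scoring below 10 were considered active.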 Values without a mark were called inactive. The source made the active and inactive calls.

For one assay, the system named is MCF7 breast. The experiment in a line: NCI-60 one-dose screen, 48 h (100 = growth as untreated, 0 = no growth, -100 = all killed). The note with it: 10 µM.
For the compound `Cc1ccc(C)c(-c2csc(Nc3ccc(C)c(C)c3)n2)c1`, the growth is -30.3% (active).
As for `COc1ccc(-c2nnc(COc3ccc(C(=O)/C=C/c4ccco4)cc3)o2)cc1`, the growth was 19.6%.
Still for that read-out and setting: next, `O=C1/C=C/[C@@H](O)[C@@H]2C[C@@H](O)C[C@H]2/C=C/CCCCO1`: -48% (active); `COc1ccc(CCN2C(=O)CCSC2=S)cc1`: 16.2%.
As to `COc1ccc(/C=C/C(=O)c2ccc3cc(OC)c(OC)cc3c2)cc1OC`, the growth was 25.9%.
Take `CC(C)c1ccc(S(=O)(=O)NC(=O)NC2CCCC2)cc1`: the growth was 93.2%.
Still for that read-out and setting: next, `CCN1CCN(c2cc(C)c3cc(NC(=O)c4ccc(OC)c(OC)c4)ccc3n2)CC1`: 17.9%; `CCOC(=O)c1c2c(c(C)n1Cc1ccc(OC)cc1)-c1oncc1CC2`: 97.5%; `COC(=O)/C(=C\c1c(C)[nH]c2ccccc12)S(=O)(=O)c1ccccc1`: 6.71% (active).
The same measure, in the same setting: the value for `O=C(NCCCN1CCC(N2CCCCC2)CC1)C1=Cc2cc(Br)ccc2OC1` was 25.5%; that for `O=C(Nc1ccc(-c2nc3cc4ccccc4cc3[nH]2)cc1)c1cccc(Br)c1` was 27.5%; that for `Nc1nc(-c2cnccn2)nn1-c1nc2ccccc2s1` was 83.8%.
For `CCCCN1CCN(c2ccc3nc(-c4ccc5nc(-c6ccc(C(F)(F)F)cc6)[nH]c5c4)[nH]c3c2)CC1`, the growth was -74.3% (active).
Consider `O=C(Nc1ccc(N2CCNCC2)cn1)c1[nH]ncc1Nc1ncnc2sccc12`, for which the growth is 20.1%.
Consider `CCOC(=O)CSc1c(-c2ccccc2)c2cc(Cl)ccc2[nH]c1=O`, for which the growth was 93.3%.
The same measure, in the same setting: the value for `O=C1Nc2ccccc2/C1=C/c1ccc[nH]1` was 12.8%.
Same read-out and setting: the value for `NC(CCc1nc2ccccc2c(=O)[nH]1)C(=O)O` (stereo not drawn) was 105%; that for `CCCSC1=NC2C(N(CC)C(=O)N2CC)N1/N=C/C=C/c1ccccc1[N+](=O)[O-]` (stereo not drawn) was 21.8%.
The same measure, in the same setting: next, `COc1cccc(/C(C#N)=C/c2nc3c(N4CCOCC4)nc(Cl)nc3n2C)c1`: -44.1% (active).
As for `CN1CCN(Cc2ccc(NC(=O)c3[nH]ncc3Nc3cc(OC4CCCC4)ncn3)cc2)CC1`, the growth was 10.7%.
On to `COc1cccc(C(=O)NC(c2ccc(C)cc2)c2cc(Cl)c3cccnc3c2O)c1` (stereo not drawn), for which the growth is 17.9%.
Consider `COc1ccc(-c2nsc3c2NC(=O)CC3c2ccsc2)cc1` (stereo not drawn), for which the growth is 16.7%.
Same read-out and setting: the value for `COc1cc(C2C(C#N)=C(N)OC3=C2C(=O)c2ccccc2C3=O)cc(OC)c1O` (stereo not drawn) was 20%.
Same read-out and setting: the value for `CCN(CC)c1cc(C)c2cc(NC(=O)c3cccc(OC)c3)ccc2n1` was 73.1%; that for `CCCCNc1nc(NC(C)(C)C)nc(NC(C)(C)C)n1` was 56%.
For `CC(=O)n1cc(-c2c[nH]c3ccccc23)c(-c2ccc(Cl)cc2)n1`, the growth is 71.5%.
Regarding `COc1cccc(C2=NN3C(C2)c2ccccc2OC3c2ccc(/C=C3\SC(=O)NC3=O)cc2)c1` (stereo not drawn), the growth was 90.7%.
Still for that read-out and setting: the value for `COC(=O)/C(CCC=C(C)C)=C1\[C@@H](OC(C)=O)C[C@@]2(C)[C@H]1C[C@@H](O)[C@H]1[C@@]3(C)CC[C@H](NCCCNCCCCNCCCN)[C@@H](C)[C@@H]3CC[C@@]12C` was 95.6%.
For the compound `CN1C(=O)N(C)C2Nn3c(s/c(=C\c4ccc(Cl)cc4Cl)c3=O)=NC21` (stereo not drawn), the growth was 45.4%.
The same measure, in the same setting: next, `O=C(Nc1nc2c(s1)CCc1c-2c(Br)n(Cc2ccccc2)c1Br)c1ccccc1`: 51.5%; `S=C1NC2(c3ccccc3)CCC(=S)N2c2ccccc21` (stereo not drawn): 108%.
On to `Nc1ccccc1-c1ccc(-c2ccc(Cl)cc2)c2c1[nH]c1ccccc12`, for which the growth was 68.7%.
Take `O=C1Nc2ccccc2/C1=C/c1cccs1`: the growth was 60.8%.
Still for that read-out and setting: next, `OCCNc1nc(Nc2ccc(C3=NN(c4cc(Cl)cc(Cl)c4)C(c4ccc(C(F)(F)F)cc4)C3)cc2)nc(N2CCOCC2)n1` (stereo not drawn): 30.1%; `COc1ccc(-c2nsc3c2NC(=O)CC3c2ccc3c(c2)OCCO3)cc1` (stereo not drawn): 24.7%.
As for `COc1cc(/C=C2\CN(C)C/C(=C\c3cc(CN4CCCCC4)c(O)c(OC)c3)C2=O)cc(CN2CCCCC2)c1O`, the growth was 11.7%.
With `CCCCOCc1cc(CN2CCN(C)CC2)c(O)c2ncccc12`, the growth was 27.2%.
With `NCCNc1nc2ccccc2c2c(=O)c3cc(F)cc(Cl)c3sc12`, the growth is -91.6% (active).
On the same count and under the same terms, the value for `CNC(=O)c1cc(Oc2ccc(CC(=O)Nc3cc(C(C)(C)C)cn3C)cc2)ccn1` was 50.1%.

In the next assay the test system is HCT-116 colon. Described as above. The conditions noted are these: 10 µM unless noted.
Turning to `Cc1ccc(C)c(-c2csc(Nc3ccc(C)c(C)c3)n2)c1`, the growth was 3.25% (active).
With `COc1ccc(-c2nnc(COc3ccc(C(=O)/C=C/c4ccco4)cc3)o2)cc1`, the growth is -10.2% (active).
On the same count and under the same terms, next, `O=C1/C=C/[C@@H](O)[C@@H]2C[C@@H](O)C[C@H]2/C=C/CCCCO1`: 0.136% (active).
On to `COc1ccc(CCN2C(=O)CCSC2=S)cc1`, for which the growth is 17.1%.
As to `COc1ccc(/C=C/C(=O)c2ccc3cc(OC)c(OC)cc3c2)cc1OC`, the growth was 16.9%.
Take `CC(C)c1ccc(S(=O)(=O)NC(=O)NC2CCCC2)cc1`: the growth is 97.5%.
`CCN1CCN(c2cc(C)c3cc(NC(=O)c4ccc(OC)c(OC)c4)ccc3n2)CC1`: the growth was 26.3%.
The same measure, in the same setting: next, `CCOC(=O)c1c2c(c(C)n1Cc1ccc(OC)cc1)-c1oncc1CC2`: 80.2%; `COC(=O)/C(=C\c1c(C)[nH]c2ccccc12)S(=O)(=O)c1ccccc1`: 29.5%; `O=C(NCCCN1CCC(N2CCCCC2)CC1)C1=Cc2cc(Br)ccc2OC1`: 37%.
On the same count and under the same terms, next, `O=C(Nc1ccc(-c2nc3cc4ccccc4cc3[nH]2)cc1)c1cccc(Br)c1`: 64.6%.
The same measure, in the same setting: the value for `Nc1nc(-c2cnccn2)nn1-c1nc2ccccc2s1` was 93%.
Take `CCCCN1CCN(c2ccc3nc(-c4ccc5nc(-c6ccc(C(F)(F)F)cc6)[nH]c5c4)[nH]c3c2)CC1`: the growth is -70.7% (active).
Regarding `O=C(Nc1ccc(N2CCNCC2)cn1)c1[nH]ncc1Nc1ncnc2sccc12`, the growth was -68.2% (active).
On to `CCOC(=O)CSc1c(-c2ccccc2)c2cc(Cl)ccc2[nH]c1=O`, for which the growth was 92.1%.
Consider `O=C1Nc2ccccc2/C1=C/c1ccc[nH]1`, for which the growth was 96%.
Consider `NC(CCc1nc2ccccc2c(=O)[nH]1)C(=O)O` (stereo not drawn), for which the growth is 105%.
`CCCSC1=NC2C(N(CC)C(=O)N2CC)N1/N=C/C=C/c1ccccc1[N+](=O)[O-]` (stereo not drawn): the growth was 7.28% (active).
On the same count and under the same terms, the value for `COc1cccc(/C(C#N)=C/c2nc3c(N4CCOCC4)nc(Cl)nc3n2C)c1` was -72.9% (active); that for `CN1CCN(Cc2ccc(NC(=O)c3[nH]ncc3Nc3cc(OC4CCCC4)ncn3)cc2)CC1` was 4.66% (active).
Regarding `COc1cccc(C(=O)NC(c2ccc(C)cc2)c2cc(Cl)c3cccnc3c2O)c1` (stereo not drawn), the growth is 19.2%.
Consider `COc1ccc(-c2nsc3c2NC(=O)CC3c2ccsc2)cc1` (stereo not drawn), for which the growth was 10.8%.
For `COc1cc(C2C(C#N)=C(N)OC3=C2C(=O)c2ccccc2C3=O)cc(OC)c1O` (stereo not drawn), the growth was 22.5%.
Same read-out and setting: next, `CCN(CC)c1cc(C)c2cc(NC(=O)c3cccc(OC)c3)ccc2n1`: 70.1%.
As to `CCCCNc1nc(NC(C)(C)C)nc(NC(C)(C)C)n1`, the growth was 30.8%.
On the same count and under the same terms, the value for `CC(=O)n1cc(-c2c[nH]c3ccccc23)c(-c2ccc(Cl)cc2)n1` was 61.7%.
Still for that read-out and setting: next, `COc1cccc(C2=NN3C(C2)c2ccccc2OC3c2ccc(/C=C3\SC(=O)NC3=O)cc2)c1` (stereo not drawn): 109%; `COC(=O)/C(CCC=C(C)C)=C1\[C@@H](OC(C)=O)C[C@@]2(C)[C@H]1C[C@@H](O)[C@H]1[C@@]3(C)CC[C@H](NCCCNCCCCNCCCN)[C@@H](C)[C@@H]3CC[C@@]12C`: 47.1%; `CN1C(=O)N(C)C2Nn3c(s/c(=C\c4ccc(Cl)cc4Cl)c3=O)=NC21` (stereo not drawn): 43.9%.
On the same count and under the same terms, next, `O=C(Nc1nc2c(s1)CCc1c-2c(Br)n(Cc2ccccc2)c1Br)c1ccccc1`: 69.9%.
`S=C1NC2(c3ccccc3)CCC(=S)N2c2ccccc21` (stereo not drawn): the growth is 103%.
Consider `Nc1ccccc1-c1ccc(-c2ccc(Cl)cc2)c2c1[nH]c1ccccc12`, for which the growth is 52.8%.
For the compound `O=C1Nc2ccccc2/C1=C/c1cccs1`, the growth is 99.9%.
With `OCCNc1nc(Nc2ccc(C3=NN(c4cc(Cl)cc(Cl)c4)C(c4ccc(C(F)(F)F)cc4)C3)cc2)nc(N2CCOCC2)n1` (stereo not drawn), the growth is 66.8%.
Still for that read-out and setting: the value for `COc1ccc(-c2nsc3c2NC(=O)CC3c2ccc3c(c2)OCCO3)cc1` (stereo not drawn) was 12.7%; that for `COc1cc(/C=C2\CN(C)C/C(=C\c3cc(CN4CCCCC4)c(O)c(OC)c3)C2=O)cc(CN2CCCCC2)c1O` was 30.7%; that for `CCCCOCc1cc(CN2CCN(C)CC2)c(O)c2ncccc12` was 19.1%.
The same measure, in the same setting: the value for `NCCNc1nc2ccccc2c2c(=O)c3cc(F)cc(Cl)c3sc12` was -89.6% (active); that for `CNC(=O)c1cc(Oc2ccc(CC(=O)Nc3cc(C(C)(C)C)cn3C)cc2)ccn1` was 54.3%.
